Source: PubChem BioAssay (National Center for Advancing Translational Sciences (NCATS))
Nrf2 activator = activates Nrf2 signaling; AREc32 ARE-luciferase reporter (MCF7-derived line), luminescence, 24 h; Potency, µM (doses to about 46.1 µM), for the others: top-dose activation, hits mostly activators; 0.31% of 410,000 active; AID 624171; further: potency means the concentration at half of the fitted maximal effect; % of control where 0% means no effect; nearly all actives have a fitted effect of over 65% in size
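Luminescent ARE reporter assay in AREc32_Fluc cells: overnight plating at 37 deg C, 24 hr compound incubation, Steady-Glo added, 30 min RT before reading.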
A549 tox = kills or reduces viability of A549 cells in Nrf2 counter-screen. A549 ARE-Fluc cells, CellTiter-Fluor viability, 18-24 h. Potency, µM (series often up to 46 µM), inactives show top-dose activity change, negative = cytotoxicity, hits mostly inhibitors. 0.16% of 390,000 active; further: potency means the concentration at half of the fitted maximal effect; on the % scale 0 is the no-effect control and ±100 the full control effect
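A549 ARE-Fluc cells in 5% FBS OPTI-MEM, 5000 cells/well, rested 2 h then exposed to compounds in concentration-response for 18-24 h at 37 °C. Viability by CellTiter-Fluor fluorescence (Ex 405/Em 525) after 30 min; luciferase luminescence (BugLite, 15 min, RT) read afterwards.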
LDHA block = blocks human lactate dehydrogenase A; P00338; purified LDHA, NADH/diaphorase-resazurin fluorescence; active compounds read low; activity change, % (values are at about 110 or 230 µM); 0.15% of 480,000 active; AID 1347041; in the data active means activity change below about -30%; inconclusive means mostly about -25% to -30%;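 further: plate controls were DMSO wells for no effect and wells without enzyme for full effect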
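Resorufin fluorescence (ex540/em590), read at 0 and 20 min after diaphorase/resazurin addition, reports the NADH left after a 5 min room-temperature reaction of 2 nM human LDH5 with 0.06 mM NADH and 0.2 mM pyruvate.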
ERG Ets-DNA blk = ERG Ets/DNA interaction inhibition; P11308; Potency, µM (titrated, usually from 76.9 µM), inactives show top-dose FP activity, negative = inhibition, usual class: inhibitors; 0.028% of 370,000 active; fluorescence polarization, His-ERG Ets domain / labelled DNA; AID 624246; active means well fitted inhibition curve with a large enough effect in the polarisation, with a control signal flat; inconclusive means small, poorly fitted or top-dose-only effect, or effect the other way, or a change in a side signal; inactive means no such curve, though single readings can be large or run the other way; the % refers to the polarisation;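 further: polarization taken with two DNA probes labelled with fluorescein and Texas red; potency means the concentration at half of the fitted maximal effect; % of control where 0% means no effect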
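His-tagged ERG Ets domain (1 uM in the protein solution; 300mM KCl, 50mM Tris-HCl, 1mM EDTA, 1mM DTT, pH 7.5) received compound, then a probe mix of 5 nM fluorescein-DNA and 100nM Texas-615-DNA. Fluorescence polarization was read for both dyes.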
Nrf2 inh = Nrf2 pathway inhibition; AID 504444; A549 ARE-Fluc reporter, luciferase luminescence, 18-24 h; Potency, µM (titrated, usually from 46 µM), without a hit: top-dose activity change, negative = inhibition, usual class: inhibitors; 2.1% of 360,000 active; further: potency means the concentration at half of the fitted maximal effect; on the % scale 0 is the no-effect control and ±100 the full control effect; nearly all actives have a fitted effect of over 60% in size
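Quantitative HTS in A549 cells stably bearing an antioxidant response element-firefly luciferase construct. Inhibition of Nrf2-driven transcription was scored by luminescence after 18-24 h of compound exposure at 37 °C.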
ALOX12 inh = blocks human arachidonate 12S-lipoxygenase | AID 1671190 | 1.1% of 580,000 active | Potency, µM (doses to about 108 µM), without a hit: top-dose activity change, negative = inhibition, hits mostly inhibitors | purified 12hLO, xylenol orange hydroperoxide absorbance | P18054; further: potency means the concentration at half of the fitted maximal effect; on the % scale 0 is the no-effect control and ±100 the full control effect
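Hydroperoxide product was detected by ferrous iron/xylenol orange as the 573 to 405 nm absorbance ratio. Arachidonic acid at 40 uM (final) was turned over for 30 min at room temperature by 150 nM human 12hLO, pH 7.0 Hepes buffer, after 15 min compound preincubation.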
Active calls of the source: *; [ ] = another dose, or the depositor's remark. Shown are actives, neighbours in structure and some others; about 2.7% of the full set was active somewhere. Unless noted, the call rests on the fitted dose curve; in most records, active means well fitted curve in the direction sought with a large enough effect; inconclusive means small, poorly fitted or top-dose-only effect, or another doubt; inactive means no such curve, though single readings can be large; an effect the other way counts as inactive or inconclusive.

For CC1=C(C(=O)OC2CCCCCC2)C(c2ccc(Cl)cc2)CC(=O)N1 (stereo not drawn) the results were Nrf2 activator 0%, A549 tox 1%, LDHA block -12, ERG Ets-DNA blk 2%, Nrf2 inh inconclusive and ALOX12 inh -20%.
CCNc1oc(/C=C/c2cccc(OC)c2)nc1C#N was read as LDHA block 10 and ALOX12 inh 45µM*.
Screening O=c1[nH]cnc2scc(-c3ccc(Cl)cc3)c12 returned LDHA block -2 and ALOX12 inh inconclusive.
For Cc1cccc(C)c1-n1cccc1/C=C1\SC(=S)N(c2cccc(C(=O)O)c2)C1=O the results were Nrf2 activator 3%, A549 tox -21%, LDHA block -8, ERG Ets-DNA blk 8%, Nrf2 inh 1% and ALOX12 inh 45µM*.
For Cc1cc(N/N=C/c2cccc(Cl)c2)nc(-n2nc(C)cc2C)n1 the results were Nrf2 activator 0%, A549 tox -21%, LDHA block -2, ERG Ets-DNA blk -11%, Nrf2 inh 16µM* and ALOX12 inh 204%.
Screening CCOC(=O)c1c(-c2ccc(Br)cc2)csc1NC(=O)c1ccccc1F returned Nrf2 activator 0%, A549 tox 7%, LDHA block -10, ERG Ets-DNA blk -4%, Nrf2 inh 4% and ALOX12 inh -3%.
Screening COc1ccccc1-n1c(-c2cc(-c3ccc(F)cc3)n[nH]2)n[nH]c1=S returned Nrf2 activator 3%, A549 tox 3%, LDHA block -11, ERG Ets-DNA blk -7%, Nrf2 inh -17% and ALOX12 inh 40µM*.
`Cc1[nH]n(-c2nc(-c3ccc(Cl)cc3)cs2)c(=O)c1N=Nc1ccc(O)cc1` gave Nrf2 activator 3%, A549 tox 15µM*, LDHA block 2, ERG Ets-DNA blk 8%, Nrf2 inh inconclusive and ALOX12 inh -10%.
`Cn1nnnc1Sc1ncnc2scc(-c3ccccc3)c12` gave Nrf2 activator inconclusive, A549 tox -5%, LDHA block -17, ERG Ets-DNA blk -2%, Nrf2 inh inconclusive and ALOX12 inh 11%.
COCc1oc2c(cc(NS(=O)(=O)c3ccc(C)cc3)c3ccccc32)c1C(=O)OC was read as LDHA block inconclusive and ALOX12 inh -20%.
`Cc1cc(-n2c(=O)c3sccc3n(CC(=O)NC3CCc4ccccc43)c2=O)ccc1F` (stereo not drawn) gave LDHA block 10 and ALOX12 inh inconclusive.
`CC(=O)N1Cc2ccccc2CC2(CCN(CCc3ccccc3)C2)C1` (stereo not drawn) gave ALOX12 inh 0%[6.33 µM].
Nc1c(C(=O)N2CCOCC2)sc2nc(N3CCOCC3)c3c(c12)CCCC3 was read as Nrf2 activator 3%, A549 tox 16%, LDHA block 1, ERG Ets-DNA blk -2%, Nrf2 inh 8% and ALOX12 inh 40µM*.
For O=C(Nc1cccc(C(F)(F)F)c1)C1CCN(S(=O)(=O)c2ccc(N3CCCC3=O)cc2)CC1 the results were Nrf2 activator 0%, A549 tox inconclusive, LDHA block -6, ERG Ets-DNA blk 6%, Nrf2 inh 13µM* and ALOX12 inh 3%.
For O=C(c1ccccc1)[C@@H]1[C@@H]2C(=O)N(c3ccc(F)cc3)C(=O)[C@@H]2C2CCCN21 (stereo partly drawn) the results were Nrf2 activator 10µM*, A549 tox 19%, LDHA block -12, ERG Ets-DNA blk 10%, Nrf2 inh 4% and ALOX12 inh inconclusive.
For CC(C)(C)c1ccc(O)c(O)c1 the results were Nrf2 activator 1%, A549 tox -1%, LDHA block 16, ERG Ets-DNA blk -11%, Nrf2 inh 0% and ALOX12 inh 35µM*.
